Experimental data: ChEMBL document CHEMBL3988442, “University of Dundee, Small-Polar-MMV Screening Library” (2021)
For some assays here: Potency and affinity values are given separately.

How the values were obtained:
Design in all cases: scale not given: direction of the effect not stated beside the values
[1] = target: Protein translocase subunit SecA (Escherichia coli (strain K12)) (UniProt P10408); experiment: Assay to Identify E. coli SecA ATPase Inhibitors; type: functional; conditions: 30 µM
Protein translocase subunit SecA (Escherichia coli (strain K12)), sequence (P10408 whole entry): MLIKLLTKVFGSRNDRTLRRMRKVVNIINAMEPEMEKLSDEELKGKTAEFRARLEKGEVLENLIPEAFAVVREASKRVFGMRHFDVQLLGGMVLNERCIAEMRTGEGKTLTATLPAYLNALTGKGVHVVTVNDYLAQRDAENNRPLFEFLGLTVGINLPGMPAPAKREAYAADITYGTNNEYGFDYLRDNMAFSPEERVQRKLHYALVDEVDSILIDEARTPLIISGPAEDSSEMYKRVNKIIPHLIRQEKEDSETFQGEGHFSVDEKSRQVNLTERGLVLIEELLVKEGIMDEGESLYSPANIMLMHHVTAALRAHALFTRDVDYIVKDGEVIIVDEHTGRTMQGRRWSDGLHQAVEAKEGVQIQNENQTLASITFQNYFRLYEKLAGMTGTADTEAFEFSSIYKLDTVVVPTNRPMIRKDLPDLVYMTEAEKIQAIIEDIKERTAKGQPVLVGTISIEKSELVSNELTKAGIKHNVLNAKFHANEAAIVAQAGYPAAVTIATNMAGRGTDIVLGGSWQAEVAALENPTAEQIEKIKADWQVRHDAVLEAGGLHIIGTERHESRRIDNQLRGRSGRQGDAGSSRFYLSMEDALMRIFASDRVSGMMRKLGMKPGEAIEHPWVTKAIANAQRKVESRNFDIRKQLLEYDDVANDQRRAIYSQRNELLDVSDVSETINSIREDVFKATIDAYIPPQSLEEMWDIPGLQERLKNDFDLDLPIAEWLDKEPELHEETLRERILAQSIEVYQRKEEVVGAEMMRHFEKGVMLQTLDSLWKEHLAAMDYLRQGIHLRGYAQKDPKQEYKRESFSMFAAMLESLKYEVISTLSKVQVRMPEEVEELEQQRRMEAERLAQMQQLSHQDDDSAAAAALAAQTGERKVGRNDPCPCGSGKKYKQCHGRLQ

[2] = target: T1, Ubiquitin-activating enzyme e1, putative (Leishmania donovani (strain BPK282A1)) (UniProt E9BSI1); experiment: Leishmania donovani Ubiquitin Activating Enzyme (LdE1); type: functional; conditions: 30 µM
T1 sequence (whole entry): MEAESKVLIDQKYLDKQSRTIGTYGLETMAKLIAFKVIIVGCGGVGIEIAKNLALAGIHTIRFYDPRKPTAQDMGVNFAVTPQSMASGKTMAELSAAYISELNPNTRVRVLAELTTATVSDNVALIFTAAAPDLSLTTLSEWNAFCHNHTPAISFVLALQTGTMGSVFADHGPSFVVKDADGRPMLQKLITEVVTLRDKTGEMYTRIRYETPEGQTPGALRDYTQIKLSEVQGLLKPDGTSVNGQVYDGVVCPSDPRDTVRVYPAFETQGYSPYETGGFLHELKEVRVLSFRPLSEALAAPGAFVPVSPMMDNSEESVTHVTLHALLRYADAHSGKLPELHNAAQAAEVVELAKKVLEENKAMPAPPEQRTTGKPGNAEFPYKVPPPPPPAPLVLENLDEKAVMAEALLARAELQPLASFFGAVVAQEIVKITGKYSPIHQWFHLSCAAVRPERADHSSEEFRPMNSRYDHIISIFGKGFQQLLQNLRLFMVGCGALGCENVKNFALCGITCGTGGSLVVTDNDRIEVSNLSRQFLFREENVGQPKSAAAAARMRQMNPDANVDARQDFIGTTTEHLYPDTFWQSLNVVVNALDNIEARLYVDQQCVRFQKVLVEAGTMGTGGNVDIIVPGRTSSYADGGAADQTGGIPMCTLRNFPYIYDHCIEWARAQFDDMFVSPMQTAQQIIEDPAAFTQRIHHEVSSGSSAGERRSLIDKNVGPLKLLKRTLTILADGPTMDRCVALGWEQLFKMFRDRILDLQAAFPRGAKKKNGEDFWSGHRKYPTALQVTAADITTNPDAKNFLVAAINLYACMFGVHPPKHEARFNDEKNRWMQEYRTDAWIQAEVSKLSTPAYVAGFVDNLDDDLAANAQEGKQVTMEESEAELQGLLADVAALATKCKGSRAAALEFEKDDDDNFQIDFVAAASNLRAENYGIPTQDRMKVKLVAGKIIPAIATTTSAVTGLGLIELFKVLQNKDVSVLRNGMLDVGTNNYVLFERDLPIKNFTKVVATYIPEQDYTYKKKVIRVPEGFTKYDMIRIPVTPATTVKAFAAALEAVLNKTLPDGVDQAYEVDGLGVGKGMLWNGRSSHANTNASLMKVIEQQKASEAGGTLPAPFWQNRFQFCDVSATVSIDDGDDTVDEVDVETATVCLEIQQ

[3] = target: AMP-activated protein kinase, AMPK (Homo sapiens) (UniProt P54646+O43741+P54619+Q9UGJ0+Q9Y478+Q13131+Q9UGI9); experiment: AMP-dependent Kinase enzyme assay. An in vitro enzyme assay that detects ADP turnover that is directly proportional to AMPK activity. This uses naive AMPK that is activated during the assay with MK-8722; type: functional; conditions: 30 µM
[4] = target: Sialic acid-binding Ig-like lectin 9 (Homo sapiens) (UniProt Q9Y336); experiment: Hs-Siglec9 ALPHAscreen SOP 20170721; conditions: 10 µM
Sialic acid-binding Ig-like lectin 9 (Homo sapiens), sequence (Q9Y336 whole entry): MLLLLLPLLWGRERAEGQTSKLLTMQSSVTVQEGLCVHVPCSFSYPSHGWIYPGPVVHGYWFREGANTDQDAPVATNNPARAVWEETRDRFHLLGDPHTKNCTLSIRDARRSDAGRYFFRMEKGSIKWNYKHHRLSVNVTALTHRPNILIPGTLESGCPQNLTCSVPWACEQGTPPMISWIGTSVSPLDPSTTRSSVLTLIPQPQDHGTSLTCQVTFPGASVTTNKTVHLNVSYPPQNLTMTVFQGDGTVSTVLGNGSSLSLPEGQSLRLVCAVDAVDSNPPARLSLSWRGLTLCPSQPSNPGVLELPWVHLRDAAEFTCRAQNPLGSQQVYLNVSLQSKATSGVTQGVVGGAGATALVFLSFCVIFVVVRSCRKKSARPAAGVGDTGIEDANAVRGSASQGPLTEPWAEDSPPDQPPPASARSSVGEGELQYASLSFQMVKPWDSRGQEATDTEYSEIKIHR

Trypanosoma cruzi = experiment: Trypanosoma cruzi phosphomannomutase and mannose-1-phosphate guanylyltransferase assay; type: functional; conditions: 10 µM
[5] = target: T2, Arginase-2, mitochondrial (Homo sapiens) (UniProt P78540); experiment: in vitro enzyme assay to detect the production of urea directly proportional to the activity of Arginase II; type: functional; conditions: 33.3 µM; note: in the data most compounds retested in dose-response had high values
T2 sequence (whole entry): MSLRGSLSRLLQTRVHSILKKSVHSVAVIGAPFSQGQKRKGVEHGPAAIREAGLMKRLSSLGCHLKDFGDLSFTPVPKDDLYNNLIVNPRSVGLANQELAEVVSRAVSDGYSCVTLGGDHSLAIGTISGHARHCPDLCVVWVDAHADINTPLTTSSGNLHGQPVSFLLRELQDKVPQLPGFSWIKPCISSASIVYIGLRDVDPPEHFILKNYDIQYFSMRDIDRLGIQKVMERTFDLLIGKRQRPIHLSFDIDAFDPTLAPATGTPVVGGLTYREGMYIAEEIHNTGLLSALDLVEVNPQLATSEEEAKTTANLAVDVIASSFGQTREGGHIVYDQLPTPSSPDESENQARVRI

[6] = target: T3, Proteasome subunit beta (Trypanosoma cruzi) (UniProt O96673); experiment: Trypanosoma cruzi proteasome chymotrypsin-like activity (TcProtChymo) assay.; note: in the data most compounds retested in dose-response had high values; type: functional; conditions: 9.37 µM
T3 sequence (whole entry): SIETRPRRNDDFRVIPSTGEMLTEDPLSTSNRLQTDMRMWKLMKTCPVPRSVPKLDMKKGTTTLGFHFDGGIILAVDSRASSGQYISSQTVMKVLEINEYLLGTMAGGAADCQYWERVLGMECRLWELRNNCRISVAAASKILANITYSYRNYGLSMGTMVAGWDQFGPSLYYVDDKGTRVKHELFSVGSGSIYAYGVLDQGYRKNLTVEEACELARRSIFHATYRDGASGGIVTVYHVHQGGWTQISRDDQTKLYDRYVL

Homo sapiens = organism: Homo sapiens; experiment: To identify inhibition of the IFN signalling (Jak-Stat) pathway via expression of an eGFP reporter gene under the control of an IFN-stimulated response element (ISRE) containing MxA promoter.; type: functional; conditions: 30 µM
[7] = target: T4, Tyrosyl-tRNA synthetase, putative (Trypanosoma cruzi (strain CL Brener)) (UniProt Q4DSP6); experiment: Trypanosoma cruzi tyrosyl tRNA synthetase (TcYRS) _High Tyrosine SOP; type: functional; conditions: 30 µM; note: in the data most compounds retested in dose-response had high values
T4 sequence (whole entry): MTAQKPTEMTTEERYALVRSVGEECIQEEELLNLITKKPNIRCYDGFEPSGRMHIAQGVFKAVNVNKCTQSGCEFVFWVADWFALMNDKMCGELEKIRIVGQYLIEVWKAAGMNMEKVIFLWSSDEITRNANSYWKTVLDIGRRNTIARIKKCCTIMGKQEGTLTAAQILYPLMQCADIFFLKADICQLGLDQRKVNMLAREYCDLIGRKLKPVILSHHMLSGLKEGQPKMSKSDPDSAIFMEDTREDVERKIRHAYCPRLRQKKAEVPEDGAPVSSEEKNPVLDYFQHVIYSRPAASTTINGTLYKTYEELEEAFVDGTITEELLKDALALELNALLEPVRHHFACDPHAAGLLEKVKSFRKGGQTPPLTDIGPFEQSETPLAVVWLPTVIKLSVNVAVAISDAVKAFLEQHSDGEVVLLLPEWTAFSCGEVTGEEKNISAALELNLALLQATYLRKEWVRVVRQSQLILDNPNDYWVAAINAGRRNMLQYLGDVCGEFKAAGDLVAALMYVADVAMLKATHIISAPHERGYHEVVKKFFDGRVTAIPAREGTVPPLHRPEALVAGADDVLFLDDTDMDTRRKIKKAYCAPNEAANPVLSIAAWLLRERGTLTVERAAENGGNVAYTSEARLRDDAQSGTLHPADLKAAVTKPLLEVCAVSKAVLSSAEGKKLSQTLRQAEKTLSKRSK

[8] = target: T4, Tyrosyl-tRNA synthetase, putative (Trypanosoma cruzi (strain CL Brener)); experiment: Trypanosoma cruzi tyrosyl tRNA synthetase (TcYRS) SOP; type: functional; conditions: 30 µM
[9] = target: Chromo domain-containing protein 1 (Saccharomyces cerevisiae (strain ATCC 204508 / S288c) (Baker's yeast)) (UniProt P32657); experiment: ScCHD-1 Enzyme Inhibition Assay; type: functional; conditions: 30 µM; note: in the data most compounds retested in dose-response had high values
Chromo domain-containing protein 1 (Saccharomyces cerevisiae (strain ATCC 204508 / S288c) (Baker's yeast)), sequence (P32657 whole entry, the tested form may be a part): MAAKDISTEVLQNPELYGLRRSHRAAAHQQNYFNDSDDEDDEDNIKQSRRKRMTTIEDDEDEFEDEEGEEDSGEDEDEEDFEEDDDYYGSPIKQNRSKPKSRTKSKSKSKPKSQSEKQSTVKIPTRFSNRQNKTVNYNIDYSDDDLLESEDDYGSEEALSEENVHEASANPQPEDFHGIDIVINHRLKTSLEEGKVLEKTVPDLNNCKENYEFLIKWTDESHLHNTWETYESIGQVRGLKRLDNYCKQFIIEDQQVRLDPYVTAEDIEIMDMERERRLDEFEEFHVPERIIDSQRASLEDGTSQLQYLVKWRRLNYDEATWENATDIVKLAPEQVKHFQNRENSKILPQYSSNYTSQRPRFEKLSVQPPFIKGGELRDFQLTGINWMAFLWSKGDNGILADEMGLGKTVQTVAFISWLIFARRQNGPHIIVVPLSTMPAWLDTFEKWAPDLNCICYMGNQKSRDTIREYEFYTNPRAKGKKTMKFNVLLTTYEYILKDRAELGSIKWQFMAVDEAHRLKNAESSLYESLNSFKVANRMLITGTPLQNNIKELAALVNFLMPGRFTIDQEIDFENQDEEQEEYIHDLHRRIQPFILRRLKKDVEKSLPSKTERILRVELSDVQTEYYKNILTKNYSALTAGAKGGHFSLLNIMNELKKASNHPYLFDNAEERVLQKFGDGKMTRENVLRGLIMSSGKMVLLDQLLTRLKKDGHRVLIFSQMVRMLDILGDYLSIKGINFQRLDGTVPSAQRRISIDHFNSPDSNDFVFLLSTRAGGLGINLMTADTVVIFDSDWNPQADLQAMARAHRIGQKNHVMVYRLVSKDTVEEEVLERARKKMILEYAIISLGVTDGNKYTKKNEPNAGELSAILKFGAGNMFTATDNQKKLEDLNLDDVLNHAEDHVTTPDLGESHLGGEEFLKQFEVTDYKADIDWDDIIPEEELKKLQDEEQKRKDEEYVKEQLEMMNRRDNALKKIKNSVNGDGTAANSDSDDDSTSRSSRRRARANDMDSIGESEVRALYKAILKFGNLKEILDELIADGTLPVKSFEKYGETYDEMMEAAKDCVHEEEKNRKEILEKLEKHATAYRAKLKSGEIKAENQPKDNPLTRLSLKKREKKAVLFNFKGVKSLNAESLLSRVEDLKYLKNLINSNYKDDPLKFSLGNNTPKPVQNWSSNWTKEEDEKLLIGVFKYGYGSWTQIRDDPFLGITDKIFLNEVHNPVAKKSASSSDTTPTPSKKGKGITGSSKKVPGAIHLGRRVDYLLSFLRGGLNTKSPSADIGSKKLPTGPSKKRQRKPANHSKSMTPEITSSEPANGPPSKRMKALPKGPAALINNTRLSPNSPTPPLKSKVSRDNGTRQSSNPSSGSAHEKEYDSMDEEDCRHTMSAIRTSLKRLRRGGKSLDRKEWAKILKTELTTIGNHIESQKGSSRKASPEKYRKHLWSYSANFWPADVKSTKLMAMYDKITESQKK

Row | SMILES | Percent Effect [1] | Percent Effect [2] | Percent Effect [3] | Percent Effect [4] | Percent Effect (Trypanosoma cruzi) | Percent Effect [5] | Percent Effect [6] | Percent Effect (Homo sapiens) | Percent Effect [7] | Percent Effect [8] | Percent Effect [9]
1 | O=C(NCCc1nnc2n1CCC2)NC1(c2cccc(F)c2)CC1 | -3.06% | 15.8% | 4.44% | -2.57% | -3.6% | -3.55% | 14.1% | 11% | 0% | 10.4% | -3.66%
2 | COc1ccc(CC(=O)N2CCCC2Cn2cccn2)cc1F (stereo not given) | -2.59% | 2.63% | -8.2% | 6.06% | -2.52% | 1.44% | 2.12% | -12.5% | -0.493% | 1.24% | -2.17%
3 | CN(Cc1ccc2c(c1)OCCO2)C(=O)NCCc1cnn(C)c1 | -2.93% | 18.9% | -2.51% | 14.3% | -10.3% | 0.554% | 14.5% | 18% | 2.97% | -1.22% | -6.78%
4 | Cc1cnn(CC2CN(Cc3cccc(OCC(N)=O)c3)CCO2)c1 (stereo not given) | -3.33% | -5.2% | 0.653% | 4.26% | -7.3% | 5.34% | -2.53% | 23.4% | 3.88% | -2.44% | 1.45%
5 | O=C(CN1CCN(CC(O)C2CC2)CC1)NCc1ccc(F)cc1 (stereo not given) | -3.06% | 10.4% | 6.87% | 0.218% | 4.83% | 9.68% | 13.1% | 22.2% | 8.47% | 19.2% | -7.59%
6 | CN(C)CCn1c(=O)oc2ccc(NC(=O)CC(C)(C)C)cc21 | -5.92% | 16% | -6.21% | 19.3% | 4.38% | 14.1% | 7.67% | 5.54% | 10.4% | 23.5% | 1.52%
7 | Cc1ccc(-c2cc(N)c(=O)n(CC(=O)NCC3CC3)n2)s1 | -3.74% | 6.76% | 19.9% | 2.48% | -0.395% | -5.8% | 9.2% | 11.4% | 1.07% | 9.09% | -14.1%
8 | Cc1ccc(N2CC3(COCCN(Cc4cccnc4)C3)OCC2=O)s1 (stereo not given) | -6.13% | 2.6% | 20.6% | -4.32% | -2.27% | 0.645% | 4.18% | 21.4% | -2.12% | -3.85% | -1.59%
9 | c1cc(CNCC2CNc3ccnn3C2)cc(N2CCCCC2)n1 (stereo not given) | -3.28% | 19% | -11.8% | -8.9% | 13% | -2.8% | 27.1% | 1.88% | 13.5% | 22.8% | -27.6%
10 | Cc1nc(CN2CC3(CCN(c4ncc(F)cn4)C3)CC2=O)cs1 (stereo not given) | -1.99% | 0% | 8.52% | 6.6% | -0.69% | 1.94% | 0.348% | 7.34% | 3.17% | 8.97% | -4.69%
